Measured values: PubChem BioAssay (Tox21)
Records with an inconclusive call do not appear. Entries that show only a call come without a potency. Activity calls are given as the source filed them. The call rests on the fitted dose curve.

Target: 5-hydroxytryptamine receptor 2A (Homo sapiens) (UniProt P28223)
Test: 5-hydroxytryptamine receptor 2A (HTR2A) small molecule antagonists, cell-based qHTS assay (AID 1963586); further: nearly all actives have a fitted effect of over 45% in size
Conditions: HTR2A-CHO cells, DOI-induced calcium flux, fluorescence; series mostly up to 61.5 µM
Excerpt: National Center for Advancing Translational Sciences [NCATS]
Division of Preclinical Innovation [DPI]
U.S. Environmental Protection Agency [EPA]
National Institutes of Environmental Health Sciences [NIEHS]
National Toxicology Program [NTP]
U.S. Food and Drug Administration [FDA]
The HTR2A receptor is a subtype of the 5-HT2 receptor that belongs to the serotonin receptor family and is a G protein-coupled receptor (GPCR). The HTR2A-CHO cell line stably expressing human 5-hydroxytryptamine receptor 2A (HTR2A) can be used for screening antagonists of interactions between 5-HT2 and its ligands. The HTR2A-CHO calcium flux assay is a homogeneous fluorescence-based assay for detecting the intracellular calcium level using FDSS kinetic plate reader system.
Tox21 Assay Protocol Summary:
HTR2A-CHO cells were dispensed at 2000 cells/3uL/well in 1536-well black-clear bottom plates using a Multidrop Dispenser. After the assay plates were incubated at a 37 C/5% CO2 incubator for 18 h, 3 uL of Dye Loading Buffer was transferred to the assay plate by a Flying Reagent Dispenser. The assay plates were incubated at 37 C for 1h. For antagonist mode, 23 nL of compounds dissolved in DMSO, positive controls or DMSO only was transferred to the assay plate by a pin tool. After 5 min incubation at room temperature, 1.5 uL of 4-Iodo-2,5-dimethoxy-alpha-methylbenzeneethanamine hydrochloride (DOI) at 4nM was added to each well. The fluorescence intensity in the plates was measured using FDSS 7000EX kinetic plate reader for 3 min at 1 sec intervals.
Potency means the concentration at half of the fitted maximal effect.

Chain of 5-hydroxytryptamine receptor 2A (Homo sapiens) (P28223 whole entry, looked up): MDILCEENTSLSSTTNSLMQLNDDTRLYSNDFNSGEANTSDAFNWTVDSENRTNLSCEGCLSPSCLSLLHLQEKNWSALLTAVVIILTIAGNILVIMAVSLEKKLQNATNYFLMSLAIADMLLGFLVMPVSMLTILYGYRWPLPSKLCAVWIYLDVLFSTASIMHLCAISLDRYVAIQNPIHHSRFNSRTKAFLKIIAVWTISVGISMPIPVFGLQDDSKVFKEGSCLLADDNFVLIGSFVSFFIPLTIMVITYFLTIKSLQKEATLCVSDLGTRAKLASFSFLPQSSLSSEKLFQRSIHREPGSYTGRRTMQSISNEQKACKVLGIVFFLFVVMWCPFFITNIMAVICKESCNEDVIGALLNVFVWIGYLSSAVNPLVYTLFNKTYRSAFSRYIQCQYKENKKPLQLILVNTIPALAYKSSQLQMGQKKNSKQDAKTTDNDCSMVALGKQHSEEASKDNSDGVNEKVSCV

Row | SMILES | Potency
1 | O=C1C(=O)c2ccccc2C(O)=C1C1CCC(c2ccc(Cl)cc2)CC1 (stereo not given) | inactive
2 | O=C1c2ccccc2C(=O)C1(O)O | inactive
3 | COC(=O)CCCC(=O)O | inactive
4 | COC(C)(C)CCCC(C)CC=O (stereo not given) | inactive
5 | Cc1cccc(C)c1OCC(=O)N[C@@H](Cc1ccccc1)[C@@H](O)C[C@H](Cc1ccccc1)NC(=O)[C@H](C(C)C)N1CCCNC1=O | inactive
6 | COC(=O)c1ccc(NC(C)=O)cc1OC | inactive
7 | Cn1cccc1 | inactive
8 | CC(=O)Oc1cc2c(s1)CCN(C(C(=O)C1CC1)c1ccccc1F)C2 (stereo not given) | inactive
9 | CN1CCN(N)CC1 | inactive
10 | COc1ccc(C)cc1[N+](=O)[O-] | inactive
11 | CC(=O)Nc1cc(S(=O)(=O)O)cc2cc(S(=O)(=O)O)c(N=Nc3ccccc3)c(O)c12 | inactive
12 | C1OCOCO1 | inactive
13 | Nc1nc(CC(=O)O)cs1 | inactive
14 | C=CC1CC2C=CC1C2 (stereo not given) | inactive
15 | COc1ccc([C@@H]2Sc3ccccc3NC(=O)[C@@H]2O)cc1 | inactive
16 | CN1CCC[C@@H]1Cc1c[nH]c2ccc(CCS(=O)(=O)c3ccccc3)cc12 | 0.365 µM (active)
17 | O=C(O)C(=O)Cc1c[nH]c2ccccc12 | inactive
18 | O=C(C(Cl)Cl)N1CCOC12CCCCC2 | inactive
19 | Oc1ccc2c(c1)OCO2 | inactive
20 | FC(F)OC(Cl)C(F)(F)F (stereo not given) | inactive

Row | SMILES | Potency
21 | CO[C@@H]1[C@H](OC(=O)/C=C/C=C/C=C/C=C/C(=O)O)CC[C@]2(CO2)[C@H]1[C@@]1(C)O[C@@H]1CC=C(C)C | inactive
22 | Nc1cc([N+](=O)[O-])cc(Cl)c1O | inactive
23 | CC(C)(C)C(=O)O | inactive
24 | C=CC/C=C/C | inactive
25 | CCOc1ccc(NC(=O)OC(C)C)cc1OCC | inactive
26 | CCCCCCCCCOC(C)=O | inactive
27 | CN(C)c1ccc(C(c2ccccc2)c2ccc(N(C)C)cc2)cc1 | inactive
28 | Cc1cc(O)c2c(c1)C(=O)c1cccc(O)c1C2=O | inactive
29 | CC(=O)OC(C)=O | inactive
30 | CCC(CC)(CC(=O)Nc1cccc(/C=C/c2nc(C3CCC3)cs2)c1)C(=O)O | inactive
31 | C=C(C)C(=O)OCCCCCCCCCCOC(=O)C(=C)C | inactive
32 | O=C(CCCCC(=O)Nc1c(I)cc(I)c(C(=O)O)c1I)Nc1c(I)cc(I)c(C(=O)O)c1I | inactive
33 | CCOC(=O)[C@H](CCc1ccccc1)N[C@@H](C)C(=O)N(CC(=O)O)C1Cc2ccccc2C1 | inactive
34 | Cc1cc(C)c(C=O)c(C)c1 | inactive
35 | NC(=O)N(O)[C@@H]1C=C[C@H](Oc2cccc(Oc3ccc(F)cc3)c2)C1 | inactive
36 | CC(CN(C)C)C(C)(O)Cc1ccc(Cl)cc1 (stereo not given) | inactive
37 | Nc1cnn([C@@H]2O[C@H](CO)[C@@H](O)[C@H]2O)c(=O)n1 | inactive
38 | COc1ccc(OC)c(OC)c1 | inactive
39 | N[C@H](C(=O)O)[C@@H](O)c1ccc(O)c(O)c1 | inactive
40 | COc1cc2nc(Cl)nc(N)c2cc1OC | inactive
